# About 3,200 (25%) of roughly 13,000 compounds showed an effect of 50% or more. Some of the results follow.
# System: P. falciparum stage V gametocytes
# Parameters: BacTiter-Glo ATP luminescence viability of purified stage V gametocytes in 384-well plates, per cent inhibition versus DMSO
# Details: 48 h, 5 µM; inhibitor
row,Structure (SMILES),% Inhibition [%]
1,O=C(NC1CCN(c2ccnc3cc(Cl)ccc23)C1)c1ccccc1F (stereo not shown) [TCMDC-133660],-3.046
2,CCCc1ccc(-c2csc(NC(=O)c3ccc([N+](=O)[O-])o3)n2)cc1 [TCMDC-125314],1.071
3,FC(F)(F)c1ccc(NC(=S)N2CCC(CN3CCC(c4c[nH]c5ccccc45)CC3)CC2)cc1 [TCMDC-140191],5.954
4,Cc1ccc(NC(=O)c2ccc(Cl)cc2)cc1-c1ccc(C(=O)Nc2ccncc2)cc1 [TCMDC-133698],-1.939
5,CC(C)c1cccc(C(NC(=O)[C@H]2Cc3ccccc3CN2C(=O)c2cccc(N3CCOCC3)c2)C2CCCC2)c1 (stereo partly drawn) [TCMDC-138264],2.743
6,O=C(NCc1ccc(C(=O)NC2CCCCC2)cc1)c1ccc(O)c(-c2ccc(Cl)c(Cl)c2)c1 [TCMDC-140825],-4.793
7,CCCc1nc2c(N3CC(NC(=O)/C=C/c4ccccc4)C3)cccc2n1C1CC1 [TCMDC-134613],8.32
8,O=C(Nc1ccc(C(=O)Oc2ccc3ccccc3c2)cc1)N[C@@H](Cc1ccc(O)cc1)C(=O)NC1CCN(Cc2ccc(O)cc2)C1 (stereo partly shown) [TCMDC-135358],-34.98
9,CCCc1cc(Cc2cnc(N)nc2N)c2cccnc2c1OC [TCMDC-138034],13.25
10,CC(C)(C)c1ccc(CN2CCC(CNC(=O)c3cc(-c4ccccc4F)cs3)C2)cc1 (stereo not shown) [TCMDC-134443],104.8
11,Cc1ccc(CN2CCC(Oc3cccc(NC(=O)c4ccc(C(F)(F)F)cc4)c3)CC2)cc1 [TCMDC-133736],-34.39
12,N#Cc1cc(C(=O)c2cc(Br)ccc2O)cn(-c2cc(Cl)cc(Cl)c2)c1=O [TCMDC-125187],-21.05
13,COc1ccc2c(OC)c(CNCCCCCCNCc3ccc4cc(OC)ccc4c3OC)ccc2c1 [TCMDC-137953],105.9
14,O=S(=O)(NC1CCN(c2ccnc3ccccc23)C1)c1ccc(OC(F)(F)F)cc1 (stereo not shown) [TCMDC-133581],2.209
15,COc1ccc(CN2CCCN(Cc3cccc(NC(=O)c4ccc5ccccc5c4)c3)CC2)cc1 [TCMDC-141853],-65.02
16,COc1ccc2nccc([C@@H](O)CN3CCC(NCc4ccc5c(c4)NC(=O)CO5)CC3)c2c1 [TCMDC-140793],20.76
17,CCOc1c(CNCCCCCCNCc2ccc3ccccc3c2OCC)ccc2ccccc12 [TCMDC-137942],73.68
18,COc1cc2c(cc1C(F)(F)F)N(C(=O)Nc1cc(-c3ccncc3)cc(-c3cccnc3)c1)CC2 [TCMDC-139040],-15.72
19,Cc1cc2cc(CNCCc3ccccc3Br)ccc2nc1N [TCMDC-138097],84.79
20,c1cncc(CCNCc2ccc(-c3ccc(CNC4Cc5ccccc5C4)cc3)cc2)c1 [TCMDC-141458],22.23
21,CC(C)(C)c1ccc(OCC(=O)NC2CCN(c3ccnc4cc(Cl)ccc34)C2)cc1 (stereo not drawn) [TCMDC-133670],64.95
22,O=C(CN(c1cccc(C(F)(F)F)c1)S(=O)(=O)c1ccc(Cl)cc1)NCCC(c1ccccc1)c1ccccc1 [TCMDC-136712],5.637

row,Structure (SMILES),% Inhibition [%]
1,COc1ccc(Cl)cc1N1CCN(CCCNC(=O)c2ccc(-c3nc4cc(Cl)c(F)cc4[nH]3)s2)CC1 [TCMDC-140102],7.975
2,C[C@@H](CC1CCCCC1)OC(=O)N[C@H]1CCN(C#N)C1 [TCMDC-138496],45.07
3,CN1C(=O)C(=O)N(CCCCCON=C(N)N)C1=S [TCMDC-139249],12.53
4,CCCCCCCN1CC[C@@H](CCCc2ccnc3ccc(OCCCCNC(N)=NO)cc23)[C@@H](CC)C1 [TCMDC-139839],107.7
5,O=C(Nc1cccc(CN2CCCN(Cc3ccc(O)cc3)CC2)c1)c1ccc(-c2ccccc2)cc1 [TCMDC-141850],69.39
6,Cc1cccc2[nH]c(-c3cccc(-c4cccc(NC(=O)c5cnc[nH]5)c4)c3)nc12 [TCMDC-136936],-12.17
7,CCCc1cc(OCCCOc2ccccc2)ccc1OCCCON1C(N)=NC(N)=NC1(C)C [TCMDC-131328],103.6
8,CC(=O)Nc1ccc(C(=O)Nc2cccc(-c3cccc(-c4nc5ccc(F)cc5[nH]4)c3)c2)cn1 [TCMDC-136824],-57.69
9,CC(C)(C)c1ccc(CN(C[C@@H](O)CNS(=O)(=O)c2cc(Cl)cc(Cl)c2)C(C)(C)C)cc1 [TCMDC-135386],-63.29
10,CN(CC(=O)N1CCN(S(=O)(=O)c2cccc(Cl)c2)CC1CN1CCCC1)c1ccc(Cl)c(Cl)c1 (stereo not drawn) [TCMDC-136893],71.55
11,CC(NCCc1cccc(Cl)c1)C(O)c1ccc(OCCCCCCOc2ccc(C(O)C(C)NCCc3cccc(Cl)c3)cc2)cc1 (stereo not shown) [TCMDC-139334],98.69
12,CCc1cc2c3c(N)nc(N)nc3ccc2n1C(CC)CC [TCMDC-137309],2.246
13,NC(N)=Nc1nc(-c2cccc(NC(=O)NCc3cccc4ccccc34)c2)cs1 [TCMDC-139552],11.54
14,CS(=O)(=O)c1ccc(CCNCc2ccc(-c3ccc(CNC4CCN(Cc5ccccc5)CC4)cc3)nc2)cc1 [TCMDC-141614],33.12
15,CC(C#N)Cc1ccc(-c2cnc(N)c3cc(-c4ccnc(N)n4)ccc23)cc1 (stereo not shown) [TCMDC-134547],15.83
16,CC(C)c1sc(N2CCCCC2)nc1C(=O)Nc1ccc(F)cc1C(F)(F)F [TCMDC-134299],-21.66
17,COc1cc(Cc2cnc(N)nc2N)cc(OCCCCCCC(=O)O)c1OC [TCMDC-137630],-3.564
18,CC(C)CCN1CCC(Oc2ccc(NC(=O)c3cccs3)cc2Cl)C1 (stereo not drawn) [TCMDC-133979],54.06
19,CCOC(=O)C(CO)NC(=O)c1ccc([N+](=O)[O-])o1 (stereo not shown) [TCMDC-131608],22.85
20,CCC[C@@H]([C@@H](CC(C)C)C(=O)N[C@@H](CCCNc1nccc(C(F)(F)F)n1)C(=O)Nc1nccs1)N(O)C=O [TCMDC-137458],53.7
21,COc1ccccc1C1CCN(C2CCC(NC(=O)/C=C/c3ccc(F)c(F)c3)CC2)CC1 (stereo not drawn) [TCMDC-133493],-77.67
22,CSc1nc2nc(C)c(Cc3cccc(C(F)(F)F)c3)c(C)n2n1 [TCMDC-123763],-63.49

row,Structure (SMILES),% Inhibition [%]
1,CN(C)CCCNC(=O)c1ccccc1Sc1ccccc1C#N [TCMDC-137689],-3.028
2,CC(CCc1ccc(OCc2ccccc2)cc1)NCC(O)c1ccccc1 (stereo not shown) [TCMDC-131472],8.257
3,O=C(/C=C/c1ccc(Cl)c(Cl)c1)NCCCCCCN1CCCN(C(=O)Nc2ccc(Cl)c(C(F)(F)F)c2)CC1 [TCMDC-135935],84.32
4,O=C(/C=C/c1ccc(Cl)cc1)NCCCCCN1CCCC(C(=O)Nc2ccc(Cl)cc2)C1 (stereo not shown) [TCMDC-136117],4.842
5,CCCN(CCC)C(=O)c1cc(C(=O)N[C@@H](Cc2ccccc2)[C@H](O)CNCc2cccc(C(F)(F)F)c2)cc(N2CCCCS2(=O)=O)c1 [TCMDC-138883],-16.54
6,Brc1cc(Br)c2c(c1)C(NCCCNc1nc3ncccc3[nH]1)CCN2 (stereo not drawn) [TCMDC-140066],-91.96
7,Cc1cc(N2CCCN(C)CC2)nc(Nc2ccc(Br)cc2)n1 [TCMDC-137014],8.487
8,CN1CCN(c2ccc(Nc3ncc(Cl)c(Nc4cccnc4C(N)=O)n3)cc2)CC1 [TCMDC-134164],-84.83
9,Cc1sc2nc(CSc3ccccc3)nc(N3CCN(CC(=O)N4CCCC4)CC3)c2c1C [TCMDC-125052],-14.62
10,CCNc1cc(C(=O)N[C@@H](Cc2ccccc2)[C@H](O)CNCCc2cccc(C(F)(F)F)c2)cc(N2CCCC2=O)c1 [TCMDC-134552],-6.04
11,CN(C)c1nc(NCc2ccccc2)nc(N/N=C/c2cc([N+](=O)[O-])ccc2O)n1 [TCMDC-124126],65.13
12,N#Cc1cc(C(=O)Nc2ccccc2)c(N)nc1SCC(=O)NC(c1ccccc1)c1cccs1 (stereo not shown) [TCMDC-124880],-24.84
13,Cc1c(-c2cccc(Br)c2)[nH]c2nc(N)nc(N)c12 [TCMDC-137836],-91.89
14,CCN(CC)S(=O)(=O)c1ccc(C(C)NC(=O)c2ccccc2COc2ccccc2)cc1 (stereo not shown) [TCMDC-125332],39.64
15,CC(C)Sc1nc(-c2ccccc2)nc2c1COC(C)(C)C2 [TCMDC-125132],-39.31
16,CN1CCC(Oc2ccc(CN3CC[C@H](NC(=O)c4cc(F)cc(F)c4)C3)c3ccccc23)C1 (stereo partly shown) [TCMDC-135275],57.07
17,Cc1nn(C)cc1C(C)Nc1nncc(-c2ccc(C(F)(F)F)cc2)n1 (stereo not drawn) [TCMDC-124694],-19.2
18,CCN(CC)CCCC(C)Nc1cc(C)nc2cc(Cl)ccc12 (stereo not shown) [TCMDC-124246],33.92
19,CCCc1cc(C(=O)N[C@@H](Cc2ccccc2)[C@H](O)CNC(C)C)c(F)c(N2CCCC2=O)c1 [TCMDC-135418],10.92
20,CS(=O)(=O)c1ccc(CNCc2cccc(-c3cccc(-c4nc5cc(C(F)(F)F)ccc5[nH]4)c3)c2)cc1.O=C(O)C(F)(F)F [TCMDC-132899],-4.854

# — publication PMC4552634, “A New Set of Chemical Starting Points with Plasmodium falciparum Transmission-Blocking Potential for Antimalarial Drug Discovery” (PLoS ONE, 2015)
